In PubChem BioAssay AID1117292 (Broad Institute, 2014) one finds outcome data, which are given here for 22 molecules.

Each structure is given as a SMILES string. Entries with a potency or affinity are not part of this list. Records with an inconclusive call do not appear. The source made the active and inactive calls.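 The calls were made as follows: active = compound whose fitted half-maximal dose for signal loss lies within twice the top dose in every replicate test; inconclusive = tests disagree, or flat partial signal loss or poor fit; inactive = every test inactive, flat, rising or too weak.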

Sequence of Endoplasmic reticulum aminopeptidase 1 (Homo sapiens) (Q9NZ08 whole entry, looked up): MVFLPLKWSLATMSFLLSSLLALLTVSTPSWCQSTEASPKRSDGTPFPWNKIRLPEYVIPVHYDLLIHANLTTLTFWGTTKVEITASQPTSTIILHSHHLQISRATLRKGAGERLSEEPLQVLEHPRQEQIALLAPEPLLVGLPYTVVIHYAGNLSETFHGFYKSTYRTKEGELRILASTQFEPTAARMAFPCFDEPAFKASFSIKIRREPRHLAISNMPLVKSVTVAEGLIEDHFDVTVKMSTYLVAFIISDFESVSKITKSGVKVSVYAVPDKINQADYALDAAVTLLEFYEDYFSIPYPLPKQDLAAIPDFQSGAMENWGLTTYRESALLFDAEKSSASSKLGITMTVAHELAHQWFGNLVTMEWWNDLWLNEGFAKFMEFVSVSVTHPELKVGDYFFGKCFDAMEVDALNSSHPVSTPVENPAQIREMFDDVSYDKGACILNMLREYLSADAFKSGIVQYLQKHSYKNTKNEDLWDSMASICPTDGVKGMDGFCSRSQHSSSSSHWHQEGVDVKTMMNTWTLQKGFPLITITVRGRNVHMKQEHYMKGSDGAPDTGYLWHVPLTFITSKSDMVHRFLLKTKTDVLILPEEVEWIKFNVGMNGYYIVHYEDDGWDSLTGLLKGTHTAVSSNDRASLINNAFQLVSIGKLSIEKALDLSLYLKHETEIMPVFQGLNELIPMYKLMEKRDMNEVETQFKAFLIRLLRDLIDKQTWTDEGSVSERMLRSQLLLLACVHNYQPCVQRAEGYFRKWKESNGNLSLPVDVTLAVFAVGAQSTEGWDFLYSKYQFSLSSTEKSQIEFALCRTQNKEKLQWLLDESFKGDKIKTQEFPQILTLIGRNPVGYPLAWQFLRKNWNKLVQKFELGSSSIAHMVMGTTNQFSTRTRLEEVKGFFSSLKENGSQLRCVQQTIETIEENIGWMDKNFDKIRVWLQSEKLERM

The assay addresses Endoplasmic reticulum aminopeptidase 1 (Homo sapiens) (UniProt Q9NZ08). Put plainly: blocking ERAP1 cleavage of leucine-AMC substrate – biochemical, fluorescence plate reader, dry powder, dose response (AID 1117292). As to conditions: purified ERAP1, Leu-AMC fluorescence, 60 min; series mostly up to 50 µM.
Regarding `CC(=O)N1CCN(C(=O)C2(NC(=O)Nc3cccc(C(F)(F)F)c3)CCCCC2)CC1`, the outcome was inactive.
As to `Cc1ccc(NC(=O)NC2(C(=O)N3CCNCC3)CCCCC2)cc1`, the call was inactive.
On to `COc1ccc(C(=O)Nc2ccccc2N2CCCCC2)cc1S(=O)(=O)O`, for which the molecule was classed as inactive.
With `COc1ccc(C(=O)Nc2cc(C)ccc2N2CCCCC2)cc1S(=O)(=O)O`, the outcome was inactive.
The value for `CC(=O)N1CCN(C(=O)C2(NC(=O)Nc3ccc(C(F)(F)F)cc3)CCCCC2)CC1` was “inactive”; that for `CC(=O)N1CCN(C(=O)C2(NC(=O)Nc3ccc(C(F)(F)F)cc3)CCCC2)CC1` was “inactive”.
The same measure for `Cc1ccccc1S(=O)(=O)Nc1cc(C(F)(F)F)ccc1N1CCCCC1`: “inactive”.
The value for `Cc1ccc(NC(=O)NC2(C(=O)N3CCN(c4ccccc4)CC3)CCCCC2)cc1` was “inactive”; that for `Cn1cnc(S(=O)(=O)Nc2cc(C(F)(F)F)ccc2N2CCCCC2)c1` was “inactive”; that for `CC(=O)N1CCN(C(=O)C2(NC(=O)Nc3ccc(F)cc3)CCCC2)CC1` was “inactive”.
As for `O=[N+]([O-])c1ccc(S(=O)(=O)Nc2cc(C(F)(F)F)ccc2N2CCCCC2)c([N+](=O)[O-])c1`, the call was inactive.
As to `CC(=O)N1CCN(C(=O)C2(NC(=O)NCCc3ccccc3)CCCCC2)CC1`, the outcome was inactive.
The same measure for `COc1ccc(C(=O)O)cc1S(=O)(=O)Nc1cc(C(F)(F)F)ccc1N1CCOCC1`: “inactive”; for `CC(=O)N1CCN(C(=O)C2(NC(=O)Nc3ccc(C(C)C)cc3)CCCC2)CC1`: “inactive”.
The value for `O=S(=O)(Nc1cc(C(F)(F)F)ccc1N1CCCCC1)c1ccc(Br)cc1` was “inactive”; that for `N#Cc1ccc(S(=O)(=O)Nc2cc(C(F)(F)F)ccc2N2CCCCC2)cc1` was “inactive”; that for `COc1ccc(S(=O)(=O)Nc2cc(C(F)(F)F)ccc2N2CCCCC2)cc1` was “inactive”.
The same measure for `CC(=O)N1CCN(C(=O)C2(NC(=O)Nc3ccc(C)cc3)CC2)CC1`: “inactive”.
On to `COc1cccc(NC(=O)NC2(C(=O)N3CCN(C(C)=O)CC3)CCCCC2)c1`, for which the molecule was called inactive.
In the case of `O=S(=O)(Nc1cc(C(F)(F)F)ccc1N1CCCCC1)c1ccc(Cl)cc1`, the molecule was classed as inactive.
The same measure for `O=S(=O)(Nc1cc(C(F)(F)F)ccc1N1CCCCC1)c1ccc(F)cc1`: “inactive”; for `COc1ccc(C(=O)O)cc1S(=O)(=O)Nc1cc(C(F)(F)F)ccc1N1CCCCC1`: “inactive”.
